From PubChem BioAssay AID1159580 (chemical genetic matrix, 2015)
Out of some 5,500 compounds screened, about 2,000 (36%) were called active. Roughly 18% stayed inconclusive and do not appear here. No stated cut-off is given here; in the data, active means normalized growth mostly below about 0.91 (no sharp cut-off); inconclusive means no clear call, values can overlap the other calls; inactive means mostly above about 0.92. The list shows a part of the results.

Assay: chemical genetic growth profiling, strain panel (AID 1159580);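 further: tested at 20 µM; growth read once vehicle control cultures reached saturation at 30 °C; 1 = growth at the plate median or of vehicle wells; lower values mean less growth of the strain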
Settings: S. cerevisiae deletion strains, growth OD
[1] = locus YDL101C, strain DUN1, hits give low values
[2] = locus YHR030C, strain SLT2, hits give low values
[3] = locus YNL153C, strain GIM3, hits give low values
[4] = locus YNL322C, strain KRE1, hits give low values

Measured: normalized growth

O=C(Nc1ccccc1C(=O)NC1CCCCNC1=O)c1cccs1 (configuration not stated)
inactive: locus YAL013W, strain DEP1, hits give low values 1 | locus YBR229C, strain ROT2, hits give low values 1.01 | [1] 1 | locus YDL134C, strain PPH21, hits give low values 1.01 | locus YDR150W, strain NUM1, hits give low values 0.996 | locus YEL061C, strain CIN8, hits give low values 1.01 | locus YGR078C, strain PAC10, hits give low values 1 | [2] 1.02 | locus YHR087W, strain rtc3, hits give low values 1.02 | locus YJL187C, strain SWE1, hits give low values 1.01 | locus YJR043C, strain POL32, hits give low values 0.972 | locus YJR075W, strain HOC1, hits give low values 1.02 | locus YLR039C, strain RIC1, hits give low values 1.06 | locus YLR058C, strain SHM2 (second series), hits give low values 1 | locus YLR085C, strain ARP6, hits give low values 1.01 | locus YLR262C, strain YPT6, hits give low values 1.03 | locus YML094W, strain GIM5, hits give low values 1.02 | locus YMR219W, strain ESC1, hits give low values 1.01 | locus YMR263W, strain SAP30, hits give low values 1.01 | [3] 1 | locus YNL298W, strain CLA4 (second series), hits give low values 1.03 | [4] 1 | locus YNR030W, strain Alg12, hits give low values 1.02 | locus YPL055C, strain LGE1, hits give low values 0.998 | locus YPL241C, strain CIN2, hits give low values 1.03 | locus YPR135W, strain CTF4, hits give low values 1.01

O=C(O)[C@@H]1C[C@H](C(=O)O)N1
inactive: locus YAL040C, strain CLN3, hits give low values 0.943 | locus YCL061C, strain MRC1 (second series), hits give low values 0.984 | locus YDR363W, strain ESC2, hits give low values 1.06 | locus YER002W, strain NOP16, hits give low values 0.988 | [3] 0.986 | locus YNL175C, strain NOP13, hits give low values 0.99 | locus YNL197C, strain WHI3, hits give low values 0.967 | locus YNL224C, strain SQS1, hits give low values 0.965 | [4] 0.987 | locus YOR083W, strain WHI5 (second series), hits give low values 0.973

O=C(NCc1ccco1)c1ccc(Oc2cc(Cl)cc(Cl)c2)o1
inactive: locus YAR019C, strain CDC15, hits give low values 0.961 | locus YBL105C, strain PKC1, hits give low values 0.96 | locus YBR135W, strain CKS1, hits give low values 0.964 | locus YBR136W, strain MEC1, hits give low values 0.964 | locus YBR160W, strain CDC28, hits give low values 0.967 | locus YDL017W, strain CDC7, hits give low values 0.969 | locus YDL028C, strain MPS1, hits give low values 0.967 | [1] 0.964 | locus YDL108W, strain KIN28, hits give low values 0.96 | locus YDL132W, strain cdc53, hits give low values 0.957 | locus YDL214C, strain PRR2, hits give low values 0.936 | locus YDR052C, strain DBF4, hits give low values 0.968 | locus YDR054C, strain cdc34, hits give low values 0.957 | locus YDR226W, strain ADK1, hits give low values 0.959 | locus YDR477W, strain SNF1, hits give low values 0.952 | locus YER123W, strain YCK3, hits give low values 0.932 | locus YER133W, strain GLC7, hits give low values 0.932 | locus YFL009W, strain cdc4, hits give low values 0.957 | locus YFL029C, strain CAK1, hits give low values 0.951 | locus YFR003C, strain YPI1, hits give low values 0.962 | locus YFR019W, strain FAB1, hits give low values 0.96 | locus YFR028C, strain CDC14, hits give low values 0.957 | locus YGR040W, strain KSS1, hits give low values 0.948 | locus YGR052W, strain FMP48, hits give low values 0.95 | locus YGR092W, strain DBF2, hits give low values 0.957 | [2] 1.05 | locus YHR079C, strain IRE1, hits give low values 1 | locus YHR082C, strain KSP1, hits give low values 0.994 | locus YHR205W, strain SCH9, hits give low values 0.952 | locus YIL147C, strain SLN1, hits give low values 0.964 | locus YJL095W, strain BCK1, hits give low values 0.931 | locus YJL128C, strain PBS2, hits give low values 0.914 | locus YJL157C, strain FAR1, hits give low values 0.941 | locus YJR016C, strain ILV3, hits give low values 0.955 | locus YJR066W, strain TOR1 (second series), hits give low values 0.974 | locus YJR066W, strain TOR1, hits give low values 1.03 | locus YKL048C, strain ELM1, hits give low values 0.939 | locus YKL067W, strain YNK1, hits give low values 0.945 | locus YKL101W, strain HSL1, hits give low values 0.917 | locus YKL193C, strain SDS22, hits give low values 0.958 | locus YKL203C, strain TOR2, hits give low values 1.01 | locus YLR133W, strain CKI1, hits give low values 0.931 | locus YLR403W, strain SFP1, hits give low values 0.968 | locus YML070W, strain DAK1, hits give low values 0.94 | locus YMR001C, strain CDC5, hits give low values 0.956 | locus YMR205C, strain PFK2 (second series), hits give low values 0.942 | locus YMR277W, strain FCP1, hits give low values 0.958 | locus YNL006W, strain LST8, hits give low values 0.971 | locus YNL020C, strain ARK1, hits give low values 0.939 | locus YNL161W, strain CBK1, hits give low values 0.967 | locus YNL183C, strain NPR1, hits give low values 0.963 | locus YNL207W, strain RIO2, hits give low values 0.947 | locus YNL222W, strain SSU72, hits give low values 0.964 | locus YNL307C, strain MCK1 (second series), hits give low values 0.93 | locus YOL078W, strain AVO1, hits give low values 0.953 | locus YOL136C, strain PFK27, hits give low values 0.907 | locus YOR061W, strain CKA2, hits give low values 0.942 | locus YOR119C, strain RIO1, hits give low values 1.01 | locus YOR231W, strain MKK1, hits give low values 0.883 | locus YOR329C, strain SCD5, hits give low values 0.965 | locus YPL031C, strain PHO85, hits give low values 0.942 | locus YPL153C, strain RAD53, hits give low values 0.969 | locus YPL204W, strain HRR25, hits give low values 0.941 | locus YPL209C, strain IPL1, hits give low values 0.961 | locus YPL256C, strain CLN2, hits give low values 0.906 | locus YPR025C, strain CCL1, hits give low values 0.961 | locus YPR106W, strain ISR1, hits give low values 0.958 | locus YPR111W, strain DBF20, hits give low values 0.949 | strain NNK1, hits give low values 0.942 | strain TSCII, hits give low values 0.955
active: locus YLR113W, strain HOG1, hits give low values 0.761
